Assay results as given in PubChem BioAssay (Tox21).
Where “and” joins values, the source holds several entries; their conditions need not be identical. Equal values may be shown once. Results filed as inconclusive are left out. A call without a number means that no potency is given here. Some structures have more than one record in an assay (separate samples or runs), and their calls can disagree. Calls of active or inactive are those of the source. Calls follow the shape of the dose curve; as a rule, active = well fitted cell-killing curve with a large enough effect in the repeat runs; inconclusive = weak or mixed curves, or effect the other way; inactive = flat fitted curve, though single readings scatter.

assay: qHTS RealTime-Glo MT Cell Viability Assay in HEK293 cells - 24 hour (AID 1224886); settings: RealTime-Glo luminescence; series mostly up to 76.8 µM; activity change, negative = cytotoxicity: at the top concentration; also: nearly all actives have a fitted effect of over 50% in size; as to activity change, negative = cytotoxicity: top concentration of the series differs between compounds
Excerpt: National Center for Advancing Translational Sciences [NCATS]
NIH Chemical Genomics Center [NCGC]
U.S. Environmental Protection Agency [EPA]
National Institutes of Environmental Health Sciences [NIEHS]
National Toxicology Program [NTP]
U.S. Food and Drug Administration [FDA]
Measure of cell viability is critical in the cell-base assay. Analysis of cell viability is necessary for the characterization of cell responses to cytotoxic drugs and environmental stress. A RealTime-Glo MT Cell Viability Assay to monitor cell viability in real time of continues cell culture during 40 hours of compound treatment was used to screen Tox21 10K library compounds in Hek293 cells. The RealTime-Glo MT Cell Viability Assay is a nonlytic, homogeneous, bioluminescent method to measure cell viability in real time using a simple, plate-based method. The assay involves adding NanoLuc luciferase and a cell-permeant prosubstrate to cells in culture. Viable cells reduce the proprietary prosubstrate to generate a substrate for NanoLuc luciferase. This substrate diffuses from cells into the surrounding culture medium, where it is rapidly used by the NanoLuc Enzyme to produce a luminescent signal. The signal correlates with the number of viable cells, making the assay well suited for cytotoxicity studies.
Tox21 Assay Protocol Summary:
The mixture of Hek293 cell suspension and reagents were dispensed at 600cells/6 ul/well in 1536-well tissue culture treated black solid bottom plates using a Multidrop dispenser. After the assay plates were incubated at a 37 C/5% CO2 incubator for 5 hours, 23 nL of compounds dissolved in DMSO, positive and negative controls was transferred to the assay plate by a pintool work station. The plates were incubated at 37 C for 40 hours. The luminescence intensity were measured at 0h, 8h, 16h, 24h, 32h and 40h time points using ViewLux plate reader during compound treatment.
Potency is read from the fitted curve at half-maximal effect.

| SMILES | Potency | activity change, negative = cytotoxicity |
| --- | --- | --- |
| CCCCNC(=O)NS(=O)(=O)c1ccc(N)cc1 | inactive | – |
| CCN1CCCC1=O | inactive | – |
| CCOC(=O)C(C)(C)Oc1ccc(Cl)cc1 | inactive | – |
| CC(=O)/C=C/C1=C(C)CCCC1(C)C | inactive | – |
| CC(=O)c1ccc(S(=O)(=O)NC(=O)NC2CCCCC2)cc1 | inactive | – |
| CC1=NN(c2ccccc2)C(=O)C1 | inactive | – |
| COCCOCCOC | inactive | – |
| C#C[C@]1(O)CC[C@H]2[C@@H]3CCC4=CC(=O)CC[C@@H]4[C@H]3CC[C@@]21CC | 43.6 µM (active) and inactive | – |
| Cn1cnc2c1c(=O)[nH]c(=O)n2C | inactive | – |
| Cc1cccc(Nc2cc(Cl)nc(SCC(=O)O)n2)c1C | inactive | – |
| N[C@@H](Cc1c[nH]c2ccc(O)cc12)C(=O)O | inactive | – |
| CC(=O)CCC(C)C | inactive | – |
| CCCCOCCOCCSC#N | inactive | – |
| CO[C@H]1C=CO[C@@]2(C)Oc3c(C)c(O)c4c(O)c(c(/C=N/N5CCN(C)CC5)c(O)c4c3C2=O)NC(=O)/C(C)=C\C=C[C@H](C)[C@H](O)[C@@H](C)[C@@H](O)[C@@H](C)[C@H](OC(C)=O)[C@@H]1C | 12.4 µM (active) and 4.42 µM (active) and 21.3 µM (active) | – |
| COC(=O)C1CCC(C(=O)OC)CC1 (stereo not given) | inactive | – |
| CC(=O)OC/C=C(C)/C=C/C=C(C)/C=C/C1=C(C)CCCC1(C)C | inactive | – |
| CCCCOCCOCCOC(C)=O | inactive | – |
| CC1(C)O[C@@H]2[C@@H](CO[C@@]3(COS(N)(=O)=O)OC(C)(C)O[C@@H]23)O1 | inactive | – |
| CCCCOC(=O)CCCCCCCCC(=O)OCCCC | inactive | – |
| CCCCCCCC(=O)OCC(O)CO (stereo not given) | inactive | – |

| SMILES | Potency | activity change, negative = cytotoxicity |
| --- | --- | --- |
| Cc1cnc(NC(=O)C2=C(O)c3ccccc3S(=O)(=O)N2C)s1 | inactive | – |
| C1CNCCN1 | inactive | – |
| O=C(O)CN(CC(=O)O)CC(=O)O | inactive | – |
| COCC(C)N (stereo not given) | inactive | – |
| Nc1ccc(N=Nc2ccccc2)c(N)n1 | 39.1 µM (active) and 24.5 µM (active) | – |
| Oc1cccc(O)c1 | inactive | – |
| CCCCC/C(C=O)=C\c1ccccc1 | inactive | – |
| NC(=O)N1c2ccccc2C=Cc2ccccc21 | inactive | – |
| OCCCc1ccccc1 | – | 2.15% [at 35.3 µM] (inactive) |
| OC[C@@H](O)[C@@H](O)[C@H](O)[C@H](O)CO | inactive | – |
| O=C(O)CCCCC1CCSS1 (stereo not given) | inactive | – |
| CCn1cc(C(=O)O)c(=O)c2ccc(C)nc21 | inactive | – |
| C=CC(=O)NC(C)(C)CS(=O)(=O)O | inactive | – |
| c1ccc2[nH]c(-c3cscn3)nc2c1 | – | -21.7% [at 35.3 µM] (inactive) |
| NC(=O)N/N=C/c1ccc([N+](=O)[O-])o1 | inactive | – |
| Nc1cccc(N)c1 | inactive | – |
| NC(=O)c1ccc([N+](=O)[O-])cc1Cl | inactive | – |
| C=C(C)C(N)=O | inactive | – |
| O=c1cc[nH]c(=O)[nH]1 | inactive | – |
| COC(=O)c1ccc(C=O)cc1 | inactive | – |
